Results as given in publication PMC13494018.

B1: design_603_0b98da89-d791-4423-9b2d-fd1b7292da18_1135_dldesign_0_cycle1_af2pred (protein)
chain: SEELKELAKAVLEEFSKKVHELYELAAEKDKETSKKIKELAKKAAEYGKKAVEDYLKGEKKEEGEKYKKEAEKYFEEAKKLAE
B2: design_603_0b98da89-d791-4423-9b2d-fd1b7292da18_1249_dldesign_0_cycle1_af2pred (protein)
chain: AEASKQAAKEIAATVRKLGEKVPEAAPLAEEAAKAVEAAAGEAPEKIAAVAIAALKEIGEKVPEATSLANEARAEARGIAHEAKK
B3: design_603_0b98da89-d791-4423-9b2d-fd1b7292da18_819_dldesign_0_cycle1_af2pred (protein)
chain: SAKEKASAALRAVATAAARDAKKRFPKIDKETANEFQKARMYAADPNEVAKGIEHLKAAAAKLGEIGKEYIAAADKVAALL
B4: design_603_0b98da89-d791-4423-9b2d-fd1b7292da18_573_dldesign_0_cycle1_af2pred (protein)
chain: EELLKGAEEIKKKAEEVVKEIKKINPKLGEEAEKELKEAEKEGKKETPAVYIQKMQEALTYAKSLLIKAKKE
B5: design_603_0b98da89-d791-4423-9b2d-fd1b7292da18_1568_dldesign_0_cycle1_af2pred (protein)
chain: DEELKKEAKEEIKKAAEKGIAAAKAGNILEAQFYAVEAREIGREYAKKIKNKELAKEVKEYAKKQAEKIRAEAAKVLAA
B6: design_603_0b98da89-d791-4423-9b2d-fd1b7292da18_1094_dldesign_0_cycle1_af2pred (protein)
chain: GKEEAEKKLKEAKEKVEEMEKKAKEIEENAKELSAEEIEKIAEEMRKEGEEAIKKAEEADPEKGKEIRKKASEAVHKIREAIAEAKA
B7: design_603_0b98da89-d791-4423-9b2d-fd1b7292da18_1956_dldesign_0_cycle1_af2pred (protein)
chain: VTRAELAALAHEVQEAANEVYFEAKKSKNTEKLQALAREAKALVKQAASADPETALALLKEAQALVDEAKKILEKEKKE
B8: design_603_0b98da89-d791-4423-9b2d-fd1b7292da18_386_dldesign_0_cycle1_af2pred (protein)
chain: EKEEIIKRAKEAAERMKELAKKDPKYAEDAKKGKEVAEKAIEKAKESDKSLASAEALAESLELAVEYLEKKLKE
B9: design_603_0b98da89-d791-4423-9b2d-fd1b7292da18_2081_dldesign_0_cycle1_af2pred (protein)
chain: AEEAEKKVKELAKKAEEAFRRAREAGAKAVEKDPSVAKRASELVHQAAQYRAEAKAAKDPEEAKEALKKAEKAREELEKLAKA
B10: design_603_0b98da89-d791-4423-9b2d-fd1b7292da18_594_dldesign_0_cycle1_af2pred (protein)
chain: SMEEEAKKKLEEVKKEAEKVKKEAEKALKEAKATDKAKGLAAMAKVAAKAHEVRAEGDYYGKYDPEAAKIGKEVMEYVRAKAKEIEA
B11: design_603_0b98da89-d791-4423-9b2d-fd1b7292da18_572_dldesign_0_cycle1_af2pred (protein)
chain: SEKEEYLKKAKEEMEKLKAEILELMKKGNEYLPEASKLMAEMREIGAEAAFYVGPEADELRKKIMGEVLEAAKKYSG
B12: design_603_0b98da89-d791-4423-9b2d-fd1b7292da18_1818_dldesign_0_cycle1_af2pred (protein)
chain: AEEKIKEGEEKAKKFVEKAKELAKEGKYNAALGYVEAAKDVAKEIEKLSEEGKEVGKKIKEEAEKAEKIVKEKEKEKKELEE
B13: design_603_0b98da89-d791-4423-9b2d-fd1b7292da18_1535_dldesign_0_cycle1_af2pred (protein)
chain: MEEKYLKEAEKLLEEGKKEIERAGKEEGAEAAKEVGKKYLEKLTEVAKKLSPEKEGEVLLKFKKESMKIIKEAEEREK
B14: design_603_0b98da89-d791-4423-9b2d-fd1b7292da18_1770_dldesign_0_cycle1_af2pred (protein)
chain: DLEEVKKKASELLFKAIDLVSSGEKEEEGEKAIEEAKKILLSYGKEHPEYAKEMEEGAKKVESVYESAKKAAK
B15: design_603_0b98da89-d791-4423-9b2d-fd1b7292da18_1163_dldesign_0_cycle1_af2pred (protein)
chain: MEALKEIKELMKKAEEEAKKLAKSMGVEGAKEGLKVAEKYFSSIFDIAIEKLTPEEAKEALDIANKAAKEIKDYIDKAIAEK
B16: design_603_0b98da89-d791-4423-9b2d-fd1b7292da18_215_dldesign_0_cycle1_af2pred (protein)
chain: MTEEEERALVRGAYRAAVEAAKDPANAADYLAKSKALADELIAKGSKKAIASAAFKLEGVAEAAAKDPATAEVAKAANATAKRLNAAL
B17: design_603_0b98da89-d791-4423-9b2d-fd1b7292da18_1252_dldesign_0_cycle1_af2pred (protein)
chain: AKEVVKKAKAEAKKLGEKAAAAETLEEAKKLVKELRKEAEKQAKEMKKAGAPEKDIKEVLTTAAELGAEALAEVRS
B18: design_603_0b98da89-d791-4423-9b2d-fd1b7292da18_2015_dldesign_0_cycle1_af2pred (protein)
chain: KETAEELLENARKLAEKAGELVGPELLEVMEKMIEAAKKEDGKKEIEELAKEALELAKKAGVPEAAEYIHQAKADAYAANVFRK
B19: design_603_0b98da89-d791-4423-9b2d-fd1b7292da18_2150_dldesign_0_cycle1_af2pred (protein)
chain: HERFKYAASAETIAEQVEETAKIYGDEELKEAAKKIKEAAKEAEKSEDAEEAKKAYEKAKEIRKKARKELKAKKA
B20: design_603_0b98da89-d791-4423-9b2d-fd1b7292da18_2026_dldesign_0_cycle1_af2pred (protein)
chain: SSMKEEEIKEMEKAAKKAAELLDDEEAAKKLLEAVKLAIEDPKEGTKKLREIAKEIGAKGSEEVKKALEEAVHAALRYRAI
B21: design_603_0b98da89-d791-4423-9b2d-fd1b7292da18_996_dldesign_0_cycle1_af2pred (protein)
chain: SAAEERRKKGLELAEKRYAELEKLAKETEELNPELGKEAKKEAEEAKKYYEKAAEAPDSEVIDYVAKANEKRIKAEKLYKKAK
B22: design_603_0b98da89-d791-4423-9b2d-fd1b7292da18_519_dldesign_0_cycle1_af2pred (protein)
chain: AAAQEEARKAAERAAKIMRRRGERTGDLEKAEEAAKRVAAALAEGRAAGSAAMAEALEEFAELEYEKRKEEKKKKEEALE
B23: design_603_0b98da89-d791-4423-9b2d-fd1b7292da18_614_dldesign_0_cycle1_af2pred (protein)
chain: DEYVKKAKEAIKKAKEYVEEAKKYAEKGDIENAIKSVQKAQEEISAAYFYADQALKLDPEKGKKLKEEAEKVKEELEKVKEYIKAK
B24: design_603_0b98da89-d791-4423-9b2d-fd1b7292da18_2191_dldesign_0_cycle1_af2pred (protein)
chain: MEEAKKKAEELIKRAKEHVEKARKIAKEGGSTMEAMLHILEAEADAREALKIGEKYPELKEMAEEAKEYVKKTRKEIKAILKA
B25: design_603_0b98da89-d791-4423-9b2d-fd1b7292da18_1132_dldesign_0_cycle1_af2pred (protein)
chain: EEEASKKAREDADKISKEQKKIKENAKAAKAGTPEEAKAKYEEAKKAAEEIKKIDPDLGTFVLNNIKKWYA
B26: design_603_0b98da89-d791-4423-9b2d-fd1b7292da18_403_dldesign_0_cycle1_af2pred (protein)
chain: AAAAEERAAGLAGRARVLEKSGLRLAKLNPEQGELLAEFLREEAEADPIGAPHFRAAADRLLAEVRKYKE
B27: design_603_0b98da89-d791-4423-9b2d-fd1b7292da18_754_dldesign_0_cycle1_af2pred (protein)
chain: NDEEAKQKLAEAAAKLHEAAALAEYEGDEELAKKAREAAKELKAAAADPSLTAEEKAKLAEEAKKKAEEIIKKVEEK
B28: design_603_0b98da89-d791-4423-9b2d-fd1b7292da18_1380_dldesign_0_cycle1_af2pred (protein)
chain: GEEVAKVLEKNAEIAREGDAEEAIAALKEAAKELNKYHKLQPYAERLEFLAEELKKNKADPEKAAAIAKYGAELLKKAAEVAK
B29: design_603_0b98da89-d791-4423-9b2d-fd1b7292da18_1193_dldesign_0_cycle1_af2pred (protein)
chain: GEEEKLKELIKKTEELAEGTEKLAKKVSEKYPEFEEELKKAAEEAKKAAEEAKKNPEKAPEQYKKVNEKNFEVQQLRAEGKYKS
B30: design_603_0b98da89-d791-4423-9b2d-fd1b7292da18_1699_dldesign_0_cycle1_af2pred (protein)
chain: MTDLEIVEENIKEAREEFARDPRLGLAVARATVSTAKAMSKKSEEGKKALEKAKAFLEELEAEYRARLAAAAAAAAAAE
B31: design_603_0b98da89-d791-4423-9b2d-fd1b7292da18_1531_dldesign_0_cycle1_af2pred (protein)
chain: SEAKEEAKKALERLKKVRERAKEEAPLLTPEERKELSELLAKAREYLNLALVSKDEKEAKKYVEKGKEYLEKAEKLIEKAKAKA
B32: design_603_0b98da89-d791-4423-9b2d-fd1b7292da18_1486_dldesign_0_cycle1_af2pred (protein)
chain: MSIELLAEAARAAVRIARALGEAEDVETAVAFRDKAIEAAAEDEEMAKKIIAAAKEVEDPATALAAARAALAAVEAFAA
B33: design_603_0b98da89-d791-4423-9b2d-fd1b7292da18_1363_dldesign_0_cycle1_af2pred (protein)
chain: EEEERKSRQAYGKALSLIELARHAAKADPKAYPLALKYIEKAKELAEEASEELKKEVLEEAEEAEKEVLELGKK
B34: design_603_0b98da89-d791-4423-9b2d-fd1b7292da18_768_dldesign_0_cycle1_af2pred (protein)
chain: KAFQAYNSSKALADNNVAVAKKLAEKGKLEEAEKAAKEGLERLKARAERLKGDPEAYKAAMKALEEYEKRAKEVVEEGKKAK
B35: design_603_0b98da89-d791-4423-9b2d-fd1b7292da18_450_dldesign_0_cycle1_af2pred (protein)
chain: MKKEEELKAKYKKAKELVEEKYKRAKEVVKNGTVEQGLAAAESLLEFGKHAGKSLEKAGDKEGGKEVKELAEKYYKELKEEAEKKA
B36: design_603_0b98da89-d791-4423-9b2d-fd1b7292da18_227_dldesign_0_cycle1_af2pred (protein)
chain: DKLKEKAEKLKKEVEEEMKKMKKLVKEGKEEEAKAEAKKTKEIAEKAEKAGEEAIEKGDEESKKAGRDALATAERAKQAAKAVIK
B37: design_603_0b98da89-d791-4423-9b2d-fd1b7292da18_1943_dldesign_0_cycle1_af2pred (protein)
chain: PPADELLALADKKAEEVEKKIEEAAEYGKKSGDKEKALKLIDEVLKEAEKEAEELIAKPETRAAGVILRNEAEVMAKNAKEKLLK
B38: design_603_0b98da89-d791-4423-9b2d-fd1b7292da18_2177_dldesign_0_cycle1_af2pred (protein)
chain: MKALEEAEEFAKKMIEEAKKWGEAEADVAKVLGKSLLEAVEKTLKEKNEEAALAVAKEGKEKAKKIMDRIKEDIERAKKS

The binders below were run against VTCN1, Q7Z7D3.
VTCN1, Q7Z7D3, sequence (Q7Z7D3 whole entry): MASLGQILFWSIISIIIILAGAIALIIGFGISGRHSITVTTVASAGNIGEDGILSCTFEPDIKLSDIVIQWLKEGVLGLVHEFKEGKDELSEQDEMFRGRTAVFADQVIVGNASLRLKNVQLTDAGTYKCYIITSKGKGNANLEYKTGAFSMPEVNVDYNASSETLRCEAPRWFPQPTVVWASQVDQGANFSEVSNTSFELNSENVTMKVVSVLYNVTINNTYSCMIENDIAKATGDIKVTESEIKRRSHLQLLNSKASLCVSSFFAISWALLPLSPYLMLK

Binding in a display sort, inactive:
B1 not found
B2 not found
B3 not found
B4 not found
B5 not found
B6 not found
B7 not found
B8 not found
B9 not found
B10 not found
B11 not found
B12 not found
B13 not found
B14 not found
B15 not found
B16 not found
B17 not found
B18 not found
B19 not found
B20 not found
B21 not found
B22 not found
B23 not found
B24 not found
B25 not found
B26 not found
B27 not found
B28 not found
B29 not found
B30 not found
B31 not found
B32 not found
B33 not found
B34 not found
B35 not found
B36 not found
B37 not found
B38 not found
